# Hits are enriched below; roughly 19% of the tested compounds scored in any of these assays.
# ASM inhibitor: human S-ASM enzyme inhibition | AID 504937 | hit rate 0.006% among 340,000 | placental ASM, HMU-PC fluorogenic substrate, 60 min | Potency, µM (doses to about 57.5 µM), inactives show at the top dose activity change, negative = inhibition, actives largely listed as inhibitors | P17405; note: potency is the fitted concentration of half-maximal effect
# Target sequence (P17405 47-631 limits assumed): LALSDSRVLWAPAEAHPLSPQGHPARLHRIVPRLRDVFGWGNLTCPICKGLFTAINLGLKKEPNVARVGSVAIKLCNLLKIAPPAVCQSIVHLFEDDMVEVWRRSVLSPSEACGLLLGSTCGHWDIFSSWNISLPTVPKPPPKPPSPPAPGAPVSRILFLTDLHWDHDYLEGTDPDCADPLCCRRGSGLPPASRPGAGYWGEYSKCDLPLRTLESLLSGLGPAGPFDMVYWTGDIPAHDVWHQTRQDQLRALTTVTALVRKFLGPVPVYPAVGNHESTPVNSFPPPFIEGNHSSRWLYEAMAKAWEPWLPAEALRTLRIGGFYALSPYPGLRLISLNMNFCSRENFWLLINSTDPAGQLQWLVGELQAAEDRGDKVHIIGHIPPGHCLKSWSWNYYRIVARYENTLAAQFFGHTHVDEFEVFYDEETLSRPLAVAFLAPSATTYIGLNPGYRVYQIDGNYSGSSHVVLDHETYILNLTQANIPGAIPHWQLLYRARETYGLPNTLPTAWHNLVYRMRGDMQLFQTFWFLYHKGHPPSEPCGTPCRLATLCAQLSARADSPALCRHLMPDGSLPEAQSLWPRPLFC
#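 Human placenta-derived ASM enzyme was preincubated with compound for 10 minutes at room temperature, then given fluorogenic substrate HMU-PC0 (9 uM final) for 60 minutes at 37 °C; a pH 10 stop preceded fluorescence reading at Ex 386/Em 447 nm.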
# TGFb SMAD3 inh: blocks TGF-b signaling; hit rate 1.2% among 410,000; AID 588855; Potency, µM (series often up to 46.1 µM), without a hit: at the top dose activity, negative = inhibition, usual class: inhibitors; HepG2 CAGA-GFP TGF-b/SMAD3 reporter, GFP fluorescence, 18 h; TGF-beta stimulated, 500 pg/mL final; note: potency is the fitted concentration of half-maximal effect; % is set by controls: 0 for no effect and ±100 for the full control effect; nearly all actives have a fitted effect of over 65% in size
#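 HEPG2 CAGA-GFP cells (1000/well, DMEM with 1% FBS) were pre-incubated 2 h at 37 degrees C, given compound by pin tool, then stimulated with TGF-beta at 500 pg/mL final for 18 h before per-cell GFP fluorescence imaging.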
# DT40 TDP1 CPT: growth inhibition of DT40 Tdp1-/-;hTDP1 cells with camptothecin (screen for TDP1 inhibitors) | chicken DT40 Tdp1-/-;hTDP1 cells + 20 nM CPT, ATP luminescence, 48 h | Potency, µM (top dose mostly 46.2 µM), inactives show at the highest dose activity change, negative = growth inhibition, most hits filed as inhibitors | hit rate 12% among 420,000; note: potency is the fitted concentration of half-maximal effect; % is set by controls: 0 for no effect and ±100 for the full control effect; nearly all actives have a fitted effect of over 55% in size
#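 Chicken DT40 Tdp1-/- cells stably complemented with human TDP1 were seeded at 400 cells/well in medium containing 20 nM camptothecin, exposed to pin-transferred compounds, and grown at 37 °C for at least 48 hr. Viability was read as ATP luminescence.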
# HepG2 viability: kills HepG2 cells in TGF-b inhibitor counter-screen; HepG2 CAGA-GFP viability, ATP luminescence, 18 h; hit rate 0.76% among 410,000; Potency, µM (top dose mostly 46.1 µM), inactives show top-dose activity change, negative = cytotoxicity, hits mostly cytotoxic; note: potency is the fitted concentration of half-maximal effect
#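 CellTiter-Glo luminescence gave cytotoxicity after 18 hours at 37 degrees C. The cells were HepG2 CAGA-GFP in 1% FBS DMEM, stimulated with 500 pg/mL TGF-beta after compound addition. %Activity was normalised to no-cell wells (complete cell-killing) and DMSO (no toxicity), and curves were fitted and classified.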
# IL-1B inflam inh: blocks inflammasome-driven IL-1 beta release; hit rate 4.7% among 360,000; activity change, % at 57.5 µM; THP-1 LPS/ATP IL-1B secretion, AlphaLISA, 16 h; hits give low values; in the data active = activity change below about -50%; inconclusive = mostly about -30% to -49%; note: % is set by controls: 0 for no effect and ±100 for the full control effect
#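 THP-1 cells pretreated 1 hr with compounds (up to 57.5 uM final), then stimulated with LPS (250 ng/mL final) plus ATP (1.25 mM final); secreted IL-1B measured by AlphaLISA after 16 hr, decreased signal indicating inhibition.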
# DT40 TDP1 no CPT: qHTS for Inhibitors of human tyrosyl-DNA phosphodiesterase 1 (TDP1): qHTS in cells in absence of CPT | DT40 Tdp1-/- hTDP1 cells, no CPT, ATP luminescence, 48 h | Potency, µM (top dose mostly 46.2 µM), without a hit: top-dose activity change, negative = growth inhibition, hits mostly inhibitors | hit rate 15% among 420,000 | AID 686978, 2013; note: potency is the fitted concentration of half-maximal effect; % is set by controls: 0 for no effect and ±100 for the full control effect; nearly all actives have a fitted effect of over 55% in size
#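 Camptothecin absent (DMSO only). Human TDP1-complemented DT40 knockout cells, 400 cells/well, 37 °C for minimum 48 hr; ATP measured via CellTiter-Glo, 30 min dark incubation, luminescence.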
# The depositor's hits bear a star; ? = inconclusive; · = no result shown; [ ] = another dose, or the depositor's remark. Unless noted, calls come from the whole dose curve; as a rule, active = well fitted curve in the direction sought with a large enough effect; inconclusive = small, poorly fitted or top-dose-only effect, or another doubt; inactive = no such curve, though single readings can be large; an effect the other way counts as inactive or inconclusive.
SMILES,ASM inhibitor,TGFb SMAD3 inh,DT40 TDP1 CPT,HepG2 viability,IL-1B inflam inh,DT40 TDP1 no CPT
Cc1ccc2c(=O)c(C(=O)c3ccccc3)cn(CC(=O)Nc3ccc(C)c(Cl)c3)c2n1,·,30.8%,-15.3%,-8.9%,·,-19.9%
Cc1cnc(-n2ncc(C(=O)NCc3ccccn3)c2C2CC2)nc1-c1cccs1,·,·,6.4%[9.04 µM],·,·,-19.0%
Cc1noc(C)c1CSc1nc2ccccc2n1C,-2.2%,2.2%,?,-1.3%,-25.3,-10.1%
COc1ccc(Cc2c(-c3ccc(C)cc3)nc3c(C)cc(Br)cn23)c(C)c1,·,-20.1%,?,-8.5%,38.8,?
CCOc1cc(N2CCOCC2)c(OCC)cc1NC(=O)c1cc(-c2ccco2)nc2ccccc12,-5.0%,-14.7%,?,-43.8%,-4.5,23.1µM*
COc1cc(/C(C#N)=C/c2ccccc2)c([N+](=O)[O-])cc1OC,-7.3%,-5.5%,-25.4%,-26.1%,-83.3*,?
Cc1nc(N2CCN(c3ccccn3)CC2)c2c(C)c(C(=O)Nc3ccc(Br)cc3C)sc2n1,-7.9%,4.9%,16.4µM*,20.8%,-24.2,?
CCOC(=O)c1sc(NC(=O)c2ccc(S(=O)(=O)N3CCCCCC3)cc2)nc1-c1ccccc1,-0.2%,4.8%,?,2.3%,9.8,1.03µM*
COc1ccc(N(CC(=O)N2CCCCC2)S(=O)(=O)c2ccc(OC)c(OC)c2)cc1,·,25.1%,-5.3%,-5.9%,·,-4.3%
CC(=O)Nc1ccc(CN(C)c2c(C)nc3ccc(C(=O)NCCc4ccccn4)cn23)cc1,·,-8.8%,-26.6%,-1.3%,-18.3,-22.6%
COc1ccc(C(=O)/C=C/Nc2ccc(S(=O)(=O)Nc3cccc(C(C)=O)c3)cc2)cc1,59.6%,?,?,5.1%,-8.2,23.1µM*
COCCn1c(C)cc(C(=O)CSc2nc3ccccc3c(=O)n2Cc2ccco2)c1C,1.2%,-2.6%,6.51µM*,21.9%,3.8,?
CCc1n[n+](CC(=O)c2ccccc2)c(N)s1,-3.3%,-14.2%,-0.9%,-5.0%,14.8,-21.6%
COc1ccc(NS(=O)(=O)c2cc(NC(=O)c3cccc(OCc4c(C)noc4C)c3)ccc2OC)cc1,-4.3%,-0.4%,?,1.2%,4.3,23.1µM*
Cc1ccc(C(NC(=O)C2CCN(Cc3ccc(Oc4ccccc4)cc3)CC2)c2ccccn2)cc1 (stereo not given),·,?,?,11.2µM*,·,23.1µM*
CCNC(=O)C1(C)CCN(C(=O)c2ccc(F)c(Cl)c2)C1 (stereo not given),·,1.1%,-1.5%,-0.5%,22.5,-16.6%
Cc1cc(=O)[nH]c2nnc(SCc3ccc(Cl)cc3)n12,·,21.5%,-26.1%,-5.9%,·,-5.8%
O=C(Nc1cc(Cl)ccc1Cl)c1ccc2c(c1)N(Cc1cccc(Cl)c1)C(=O)c1ccccc1S2=O (stereo not given),·,-5.8%,-14.1%,5.0%,·,-29.8%
CC(C)CCn1c(-c2nonc2N)nc2ccccc21,-13.4%,-13.0%,13µM*,-15.4%,14.0,?
CC(=O)Nc1cc(-c2cccc(C(=O)N(C)C)c2)cn2c(-c3ccc(F)c(Cl)c3)cnc12,·,?,?,-18.5%,-29.5,?
Cc1cc(Cl)ccc1OCC(=O)NCCCn1ccnc1,4.4%,-2.3%,-23.2%,-2.3%,18.1,-21.3%
CCn1cnnc1SCC(=O)NCC1COc2ccccc2O1 (stereo not given),-2.4%,-0.2%,-2.2%,5.5%,0.0,1.84µM*
Cc1ccc(NC(=S)NC2CC3CCCC(C2)N3Cc2cccs2)cc1 (stereo not given),2.6%,-5.0%,?,-23.7%,-74.1*,17.8µM*
CCOC(=O)c1c(C)[nH]c(C)c1S(=O)(=O)NCC1CCN(Cc2ccccc2OC)CC1,0.1%,2.7%,?,-16.8%,?,3.5%
Cc1ccc(S(=O)(=O)N2CCCCC2)cc1NC(=O)C1CCN(C(=O)OC(C)(C)C)CC1,·,-1.0%,?,-0.1%,22.4,16.4µM*
SMILES,ASM inhibitor,TGFb SMAD3 inh,DT40 TDP1 CPT,HepG2 viability,IL-1B inflam inh,DT40 TDP1 no CPT
CCOC(=O)C1=NOC(C(=O)NN(C)c2ncc(C(F)(F)F)cc2Cl)C1 (stereo not given),2.1%,?,-3.0%,-36.2%,0.0,-9.3%
COc1ccc(-c2csc(NC(=O)CN3C(=O)C4CC=CCC4C3=O)n2)cc1OC (stereo not given),-1.7%,-17.1%,?,-11.8%,-0.4,8.2µM*
Cn1cccc1C(=O)N/N=C/c1c(Cl)cccc1Cl,-2.6%,-4.7%,-28.0%,-22.8%,-20.8,-15.8%
Cc1ccc(OCCC(=O)Nc2ccc(S(=O)(=O)N3CCCC3)cc2)cc1,-21.9%,-27.7%,?,-26.1%,?,14.6µM*
CCc1ccc(NC(=O)C2CCCN(S(=O)(=O)c3ccc(F)cc3)C2)cc1 (stereo not given),·,?,8.2µM*,0.8%,·,7.31µM*
C=CCC[C@H](Cc1ccc(F)cc1)C(=O)OC[C@H](Cc1c[nH]c2ccccc12)NC(=O)[C@H](CC=C)CC(=O)N[C@H](CO)Cc1ccccc1,-9.2%,-18.8%,?,-7.2%,-7.9,?
Cc1oc(-c2ccccc2Cl)nc1CS(=O)CC(=O)N1CCN(c2ccccc2)CC1 (stereo not given),-1.1%,-20.7%,-23.0%,1.9%,-14.7,-24.6%
COc1ccccc1N1CCN(c2cc(=O)n(Cc3ccc(F)cc3)c(=O)[nH]2)CC1,1.6%,-17.6%,3.66µM*,-3.6%,32.4,4.61µM*
O/N=C/c1cn(-c2ccccc2)nc1-c1ccc2c(c1)OCCO2,0.6%,2.5%,-10.8%,-33.5%,-88.4*,-10.3%
CCCc1cc(=O)[nH]c(SCc2nc(-c3ccccc3)no2)n1,·,-23.3%,-14.9%,-14.1%,·,-27.6%
CC(=O)NCCNc1nc(-c2ccc(C(=O)N(C)C)cc2)nc2ccccc12,·,·,?,·,·,-28.7%
Cc1sc(NC(=O)CCl)c(C(=O)c2ccccc2)c1C,-0.7%,?,18.4µM*,12.6µM*,-98.2*,9.2µM*
Cc1cc(C)n2cc(CSc3nc4ccccc4[nH]3)nc2n1,-1.3%,-1.6%,1.5%,6.1%,0.0,-1.3%
CC1(C)Nc2cccc3cccc(c23)N1,25.7%,22.6%,?,7.3%,6.7,16.4µM*
COc1cccc(C(c2cccc(OC)c2)c2ccccc2C(=O)O)c1,-1.9%,0.8%,15.7%,-1.2%,12.4,-20.2%
CC(C)c1ccc(NC(=O)C(c2ccc3c(c2)OCO3)N2CCN(C(=O)c3ccco3)CC2)cc1 (stereo not given),-1.9%,4.3%,?,-0.6%,-24.4,?
Clc1ccc(Cl)c(OCCCCN2CCCCC2)c1,-0.9%,-5.5%,18.4µM*,-15.8%,0.0,?
O=C1CC(Sc2cccs2)C(=O)N1c1ccccc1 (stereo not given),0.0%,-20.0%,3.66µM*,1.2%,-27.2,3.66µM*
